Assay in all cases: NCI-60 one-dose screen, 48 h (100 = growth as untreated, 0 = no growth, -100 = all killed)
Common to all, as to settings: 10 µM unless noted

Assay [1] deals with T-47D breast.
Assay [2] relates to BT-549 breast.
Assay [3] concerns MDA-MB-435 melanoma.
The test system of assay [4] is SW-620 colon.
Assay [5] has as its system MCF7 breast.
The subject of assay [6] is HCT-116 colon.
The test system of assay [7] is HCC-2998 colon.
Assay [8] has as its system KM12 colon.

Our source for the growth values is PubChem BioAssay (NCI).

This is part of a sample that, as a whole, favours compounds with a hit. Of some 83,000 tested, about 20% had one in any assay.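 Method: cells in 96-well plates; compound added at one concentration; 48 h incubation; percent growth measured; values under 10 scored active.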 A number with no mark means an inactive call. The source made the active and inactive calls.

Consider `COc1cccc(-c2nc3sccn3c2-c2ccnc(NCCN3CCCNS3(=O)=O)n2)c1`, for which the growth in assay [1] is 95.3%; in assay [2], 113%; in assay [3] it was 54.1%; in assay [4] it was 127%; in assay [5], 100%; in assay [6] it was 74.6%. The growth in assay [7] is 118%; in assay [8], 103%.
Turning to `Cc1cc([N+](=O)[O-])c(C)cc1N`, the growth was 111% in assay [1]; 101% in assay [2]; 110% in assay [3]; 104% in assay [4]; 90.9% in assay [5]; 109% in assay [6]. The growth is 102% in assay [7] and 107% in assay [8].
Turning to `CN(C)c1ccc(/C=C\c2cccc[n+]2C)cc1`, the growth in assay [1] was 14.6%; in assay [2], 20.1%; in assay [3] it was 33.6%; in assay [4] it was 22.4%; in assay [5] it was 39.3%; in assay [6] it was 19.3%. The growth in assay [7] was 35.7%; in assay [8], 6.97% (active).
For `O=S(=O)(Cc1ccc(Cl)cc1Cl)c1ccc(Cl)cc1`, the growth in assay [1] is 47.5%; in assay [2] it was 62.7%; in assay [3], -33.1% (active); in assay [4], 37.5%; in assay [5], 22.1%; in assay [6], 26.9%. Besides, the growth was 31.7% in assay [7] and 33.6% in assay [8].
In the case of `N=C(N)c1ccc(-c2ccc(-c3ccco3)o2)cc1F`, the growth in assay [1] is -27.8% (active); in assay [2], 25%; in assay [3], -59.1% (active); in assay [4], -11.3% (active); in assay [5], -13.7% (active); in assay [6] it was -21.2% (active). The growth in assay [7] was -74.7% (active); in assay [8] it was 4.94% (active).
For `CCN(CC)CCNC(=O)n1cc(-c2ccncc2)c(-c2cc(Cl)cc(OC)c2)n1`, the growth in assay [1] is 87.3%; in assay [2], 95.6%; in assay [3] it was 83.5%; in assay [4], 100%; in assay [5], 87.7%; in assay [6] it was 85.5%. For the same molecule, the growth was 113% in assay [7] and 98.3% in assay [8].
For the molecule `N/C(=C\C(=O)n1nc(-c2ccccc2)cc1N)c1ccccc1`, the growth in assay [1] is 47%; in assay [2] it was 30.1%; in assay [3] it was -0.658% (active); in assay [4], 36.1%; in assay [5], 35%; in assay [6] it was 27.4%. In addition, the values for the growth in assay [7] and in assay [8] were 43.9% and 30%, respectively.
As for `COc1ccc2c(c1)N(Cc1ccc(Cl)cc1)CCC2N1CCCC1=O` (stereo not drawn), the growth in assay [1] is 31.5%; in assay [2], 16.1%; in assay [3], 46.2%; in assay [4], 72.1%; in assay [5] it was 35.5%; in assay [6], 55.1%. Besides, the growth in assay [7] is 49.7%; in assay [8], 50.4%.
In the case of `CC(=O)O[C@H]1CC[C@]2(C)[C@H]3CC=C4[C@@H]5CC(C)(C)CC[C@]5(C(=O)OCC(COC(=O)C(Cl)Cl)(COC(=O)C(Cl)Cl)NC(=O)C(Cl)Cl)CC[C@@]4(C)[C@]3(C)CC[C@H]2C1(C)C`, the growth in assay [1] was 32.7%; in assay [2], 75.2%; in assay [3], 78.6%; in assay [4], 79.4%; in assay [5], 41.9%; in assay [6] it was 26.7%. Besides, the growth is 86.9% in assay [7] and 52.2% in assay [8].
As for `O=C1OC(/C=C/c2ccccc2)=NC/1=C/c1ccccc1[N+](=O)[O-]`, the growth was 90.5% in assay [1]; 89.8% in assay [2]; 108% in assay [3]; 103% in assay [4]; 90.7% in assay [5]; 104% in assay [6]. Also, the growth is 104% in assay [7] and 102% in assay [8].
For the molecule `O=P(O)(O)C(O)(Cc1cccnc1)P(=O)(O)O`, the growth is 76.6% in assay [1]; 86.3% in assay [2]; 97.6% in assay [3]; 98.7% in assay [4]; 91.2% in assay [5]; 106% in assay [6]. Further, the growth in assay [7] was 119%; in assay [8] it was 100%.
Regarding `CCCCCCCCCCCC1=NC(C)(C)CN1CC(C)O` (stereo not drawn), the growth in assay [1] is 58.9%; in assay [2], 67.8%; in assay [3], -7.43% (active); in assay [4], 52%; in assay [5], 25.8%; in assay [6], 22.8%. The growth in assay [7] is -60.8% (active); in assay [8], 34%.
On to `COc1ccc(NC(=O)c2sc3c(=O)[nH]c(C(F)(F)F)nc3c2C)cc1`, for which the growth in assay [1] was 89.7%; in assay [2] it was 103%; in assay [3] it was 103%; in assay [4], 112%; in assay [5] it was 84.3%; in assay [6], 100%. The growth was 111% in assay [7] and 106% in assay [8].
`ClCCn1cnc2c(SCc3ccccc3Cl)ncnc21`: the growth in assay [1] was 52.8%; in assay [2] it was 44.1%; in assay [3], 37.5%; in assay [4] it was 28.9%; in assay [5], 21.6%; in assay [6], 32.8%. The growth is 51.1% in assay [7] and 34.8% in assay [8].
`CC[C@H](C)[C@H](N)C(=O)O`: the growth in assay [1] was 104%; in assay [2] it was 108%; in assay [3], 98.8%; in assay [4], 103%; in assay [5], 103%; in assay [6], 115%. Besides, the growth is 106% in assay [7] and 99.5% in assay [8].
As to `C/C(=N\NC(=O)CSc1nc2ccccc2c(=O)n1CCc1ccc(S(N)(=O)=O)cc1)c1ccc(Br)cc1`, the growth in assay [1] is 91.9%; in assay [2], 93.9%; in assay [3], 78.3%; in assay [4], 77.3%; in assay [5] it was 80.5%; in assay [6], 41.2%. Further, the growth in assay [7] was 90.7%; in assay [8] it was 74.1%.
